High-throughput results from PubChem.
Rce1 inhib: yeast Rce1p protease inhibitors, primary screen, biochemical, fluorescence, cell-free homogeneous; CAAX prenyl protease 2 (Saccharomyces cerevisiae (strain ATCC 204508 / S288c)), Q03530; yeast membranes, quenched prenylated peptide cleavage fluorescence; calls only; 290,000 tested, 0.27% active;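 active = fall in fluorescence gain of 50% or more versus controls, with final raw signal at or below 3038400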
TMEM16A inh: TMEM16A chloride channel inhibitors, primary screen, cell-based, HTS; Anoctamin-1 (Mus musculus), Q8BHY3; normalized B-score (activity score, 25-100; higher = stronger inhibition) at 10 µM; 310,000 tested, 1.2% active; AID 588511, 2011; HEK293 TMEM16A/YFP iodide influx fluorescence, ionomycin;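 active = ratio plate-corrected score three or more library SD toward inhibition, starting fluorescence score within five deviations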;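 note: score derived from kinetic fluorescence span divided by baseline fluorescence per well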
ANO1 activ: TMEM16A chloride channel activators or potentiators, primary screen, cell-based, HTS | B-score at 10 µM | AID 623877, 2012 | HEK293 TMEM16A/YFP-H148Q/I152L, iodide quench fluorescence; active compounds read low | Anoctamin-1 (Mus musculus), Q8BHY3 | 340,000 tested, 0.3% active;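 active = fluorescence-ratio B-score plate-corrected deviation score at least 3 library SD below zero, with starting fluorescence score within 5 deviations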;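 note: channel opened by trigger with iodide after compound preincubation; score built on the fluorescence ratio of max minus min over baseline; more negative score means more quench and so TMEM16A activation or potentiation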
Kir21 block: inhibitors of mouse Kir2.1 inward-rectifier potassium channel. 310,000 tested, 0.85% active. HEK293-Kir2.1, FluxOR thallium flux fluorescence; active compounds read low. AID 1672, 2009. B-score at 10 µM;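 active = fluorescence ratio B-score at or below minus 3 SD of library scores, with starting-brightness B-score within 2 SD, cut at about -4.2 in these data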;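 note: channel flux triggered by added potassium and thallium sulfate stimulus; B-score of peak minus minimum fluorescence over baseline after thallium stimulus; more negative B-score means stronger Kir2.1 block with less thallium influx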
CHT PAM: CHT positive allosteric modulators, primary screen, cell-based, membrane potential dye, choline EC20. AID 488977, 2010. High affinity choline transporter 1 (Homo sapiens), Q9GZV3. CHT-expressing cells; active compounds read high; LV-AA mutant CHT in HEK293 cells. B-score at 10 µM. 310,000 tested, 0.49% active;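 active = initial fluorescence not abnormally high and integrated response B-score, plate-corrected, over 3 SD above library mean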
Target sequence (Q9GZV3 whole entry, looked up): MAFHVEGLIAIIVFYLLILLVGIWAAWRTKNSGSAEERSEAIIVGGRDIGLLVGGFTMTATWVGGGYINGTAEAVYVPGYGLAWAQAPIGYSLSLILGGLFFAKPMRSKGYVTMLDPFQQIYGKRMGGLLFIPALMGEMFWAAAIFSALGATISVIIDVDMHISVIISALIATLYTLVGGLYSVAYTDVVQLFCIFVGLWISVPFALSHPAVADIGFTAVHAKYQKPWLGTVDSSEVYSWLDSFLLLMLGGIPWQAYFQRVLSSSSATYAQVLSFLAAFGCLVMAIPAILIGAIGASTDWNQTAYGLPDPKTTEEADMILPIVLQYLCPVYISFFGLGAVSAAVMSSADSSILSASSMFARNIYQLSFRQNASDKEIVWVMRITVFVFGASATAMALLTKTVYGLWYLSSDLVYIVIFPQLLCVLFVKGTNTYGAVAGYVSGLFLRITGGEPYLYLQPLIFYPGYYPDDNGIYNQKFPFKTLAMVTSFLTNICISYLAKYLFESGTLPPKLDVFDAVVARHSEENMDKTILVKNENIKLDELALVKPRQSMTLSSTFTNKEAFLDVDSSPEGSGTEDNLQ
CHT block: inhibitors of human choline transporter CHT; CHT-expressing cells, membrane potential dye, choline response; active compounds read low; B-score at 10 µM; 310,000 tested, 0.86% active;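 active = B-score over 3 SD under the library average, and starting fluorescence ratio not unusually high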;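 note: choline stimulus applied at its EC90 after an EC20 pre-addition; B-score computed on integrated fluorescence ratio after choline addition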
CHT block conf: CHT inhibitors, confirmation, cell-based, membrane potential dye, duplicate. AID 493221, 2011. CHT-expressing cells, choline membrane potential dye; LV-to-AA substituted CHT, HEK293 cells. 2,400 tested, 70% active. CHT activity remaining % of control (active compounds read low), % at 10 µM. shares compounds with CHT block;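 active = choline transporter activity left, mean of duplicates at 10 µM, below buffer-only control mean minus 3 SD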;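 note: depolarization triggered by choline at its EC90 following an EC20 pre-addition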
HEK293 CHT ctr: membrane potential effects in parental HEK293, counter-screen for CHT inhibitor project, cell-based, membrane potential dye; shares compounds with CHT block; choline response; active = decrease or increase beyond buffer ±3SD; membrane potential ratio readout (active if shifted either direction beyond buffer ±3SD; no single direction) at 10 µM; 2,400 tested, 4% active; AID 493222, 2011;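 note: parental cells lack the transporter so any hit is non-specific; ratio is peak minus trough fluorescence over baseline after EC90 choline challenge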
Numbers stand for hits; n = inactive; u = inconclusive; x = no result shown; + = active, no number. An excerpt weighted towards active compounds, which were near 3.2% of everything screened.

SMILES | Rce1 inhib | TMEM16A inh | ANO1 activ | Kir21 block | CHT PAM | CHT block | CHT block conf | HEK293 CHT ctr
COc1ccc(OC)c(Cc2nnc(CCC(=O)N3CCN(C4CCCC4)CC3)o2)c1 | + | n | n | n | n | -8 | 36% | n
O=C(NNc1ccc(C(F)(F)F)cc1[N+](=O)[O-])c1ccc(NS(=O)(=O)c2ccc(F)cc2)cc1 | n | n | n | n | n | -10 | 52% | n
Cc1ccccc1NC(=O)Nc1ccc2c(c1)CCC2 | n | n | n | n | n | n | x | x
COc1cccc(-c2cc(C(=O)NN3CCOCC3)c3ccccc3n2)c1 | n | n | n | n | n | -10.2 | n | n
COc1cc(-c2nnc(SC/C=C/c3ccccc3)n2N)cc(OC)c1OC | n | n | n | n | n | -5.23 | 67.3% | n
CCCCc1cc(-c2n[nH]c(=S)o2)c2ccccc2n1 | n | n | n | n | n | -8.4 | 67% | n
O=C(CN1CCN(S(=O)(=O)c2ccc(Cl)cc2)CC1)NCC1(N2CCOCC2)CCCCC1 | x | x | n | x | x | x | x | x
CC(=O)c1sc(NC(=O)C=C(C)C)nc1C | n | n | n | n | n | n | x | x
COc1ccc(OC)c(C2C(C(N)=O)=C(C)Nc3nc(CCCO)nn32)c1 (configuration not stated) | n | n | n | n | n | n | x | x
CCOC(=O)Cc1nn(C)c(=O)c2ccccc12 | n | n | n | n | n | n | x | x
C#CCCOC(=O)Nc1ccccc1 | n | n | n | n | n | n | x | x
CCc1noc(C)c1C(=O)N(CC(C)C)c1c(N)n(Cc2ccccc2)c(=O)[nH]c1=O | x | x | n | x | x | x | x | x
CCc1c(O)nc(SCc2ccccc2)n(C(C)CC)c1=O (configuration not stated) | n | n | n | n | n | -5.17 | n | n
CCC(Oc1ccccc1)C(=O)N(C)CC(=O)N(CC(C)C)c1c(N)n(CC(C)C)c(=O)[nH]c1=O (configuration not stated) | n | n | n | n | n | n | x | x
CC(C)(C)NS(=O)(=O)c1ccc(N2C(=O)c3ccccc3C2=O)cc1 | n | n | n | n | n | -7.5 | 60% | n
COC(=O)c1scc(C)c1NC(=O)C(Cl)c1ccccc1 (configuration not stated) | n | n | n | n | n | n | x | x
CC(=O)c1cc2c(cc1NC(=O)CCNC(=O)c1ccccc1Cl)OCO2 | n | n | n | n | n | -5.6 | 49.8% | n
CCc1c(C)nc2ncnn2c1NCCc1ccccc1 | n | n | n | n | n | -5.17 | 46.6% | n
CCOC(=O)C1(Cc2cccc(F)c2)CCN(C(=O)c2cnccn2)CC1 | n | n | n | n | n | n | x | x
CC(C)Cn1c(N)c(C(=O)COC(=O)c2ccccc2Cl)c(=O)n(C)c1=O | n | n | n | n | n | -10.1 | n | n
Cc1ccc2cccnc2c1N | n | n | n | n | n | n | x | x
CC(C)c1nc(CNC(=O)c2ccc(OC3CCN(Cc4ccccn4)CC3)cc2)cs1 | n | n | n | n | n | n | x | x
CCOc1cccc(C2CC(=O)Nc3cc(OC)c(OC)cc32)c1 (configuration not stated) | x | n | n | n | n | -6.7 | n | n
CCCn1c(SCC(=O)NCc2ccccc2Cl)n[nH]c1=O | n | n | n | n | n | n | x | x
COc1cccc(C(=O)NN/C(C)=C/C(=O)C(F)(F)C(F)(F)C(F)(F)F)c1 | n | n | n | n | n | -8.4 | 67% | n
SMILES | Rce1 inhib | TMEM16A inh | ANO1 activ | Kir21 block | CHT PAM | CHT block | CHT block conf | HEK293 CHT ctr
C=CCNC(=O)c1cc2c(=O)n3cccc(C)c3nc2s1 | n | n | n | n | n | n | x | x
Cc1ccc(-c2nc(CN(C)Cc3ccc4nccnc4c3)c(C)o2)s1 | n | n | n | n | n | -5.2 | n | n
CCN(Cc1ccccc1)S(=O)(=O)c1cc(C(=O)NC2CCCCCC2)ccc1OC | n | n | n | n | n | -5.1 | 50% | n
CCN(CC)C(=O)CSc1nnc(COc2ccccc2)n1N | n | n | n | n | n | n | x | x
COP(=O)(OC)c1nc(-c2ccc(C)cc2)oc1N1CCCCC1 | u | n | n | n | n | n | x | x
CC(=O)c1ccc(S(=O)(=O)N(C)C(C)CCc2ccco2)cc1 (configuration not stated) | n | n | n | n | n | -5.65 | 70.9% | n
CCCOc1ccc(C(=O)NC(=S)NNC(=O)c2c(-c3ccccc3)noc2C)cc1 | n | 100 | n | n | n | -12 | 56% | n
COC(=O)CSc1nnc(-c2ccc(NS(=O)(=O)c3ccccc3)cc2)o1 | n | 25 | n | n | n | -5.9 | 39% | n
O=C(O)COc1ccccc1/C=N/NC(=O)c1cc(-c2ccccc2)nc2ccccc12 | n | n | n | n | n | n | x | x
COc1ccc(Cl)cc1NC(=S)NCc1ccccn1 | n | n | n | n | n | n | x | x
CCCc1cc(Nc2c(C)n(C)n(-c3ccccc3)c2=O)n2c(nc3ccccc32)c1C#N | n | n | n | n | n | -8.01 | 38.1% | n
CCn1cc(C(=O)OCC(=O)N(C)Cc2ccccc2)c(=O)c2ccc(C)nc21 | n | n | n | n | n | n | x | x
CCOCC(=O)Nc1ccc([N+](=O)[O-])cc1C | n | n | n | n | n | n | x | x
COc1cc(NC(=O)c2csc(-c3ccncc3)n2)cc(C(=O)Nc2cccc(C(F)(F)F)c2)c1 | n | n | n | n | n | -8.6 | 26% | n
S=C(NCc1ccccn1)Nc1ccc(Cl)cc1Cl | n | n | n | n | n | -5.16 | 53.4% | n
COc1ccc(-n2nnnc2-c2ccc(S(C)(=O)=O)cc2Cl)cc1 | n | n | n | n | n | n | x | x
C=CCn1c(SCC(=O)c2ccc(OC)cc2)nnc1-c1ccc2c(c1)OCO2 | x | n | n | n | n | -15 | n | n
Cc1cccc(OCc2nnc(SC(C)C(=O)O)n2-c2ccccc2)c1 (configuration not stated) | n | n | n | n | n | n | x | x
